Screens (PubChem)
SARS PLP yeast: blocks SARS-CoV papain-like protease in a yeast assay | S. cerevisiae expressing SARS-CoV PLpro, growth rescue | Potency, µM (doses to about 32.9 µM), usual class: activators | hit rate 0.19% among 330,000 | AID 485353; calls by dose curve; note: nearly all actives have a fitted effect of over 55% in size
Sm TGR block: blocks Schistosoma mansoni thioredoxin glutathione reductase; AID 485364; Potency, µM (top dose mostly 114 µM), hits mostly inhibitors; purified TGR, DTNB reduction, TNB absorbance 405 nm; hit rate 3% among 360,000; Q962Y6; note: nearly all actives have a fitted effect of over 60% in size
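First, TGR (20 nM dispensed) and NADPH were mixed with compound. Second, a 15 min room-temperature incubation followed. Third, further NADPH and then DTNB were added to start the reaction. Finally, TNB absorbance was monitored kinetically.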
Pf growth 48h: P. falciparum growth inhibition at 48 hours (one generation); P. falciparum luciferase growth in erythrocytes, 48 h; Potency, µM (top dose mostly 28.7 µM), actives largely listed as inhibitors; hit rate 5.9% among 310,000
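Cell-based growth assay: transgenic P. falciparum expressing firefly luciferase, cultured in red cells within RPMI 1640 containing 0.5% w/v Albumax, 24 mM bicarbonate and gentamycin. A drop in luciferase activity indicates inhibition.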
Pf growth 96h: inhibits malaria parasite growth, 96 h; P. falciparum luciferase reporter growth, 96 h; hit rate 6.9% among 320,000; Potency, µM (series often up to 28.7 µM), most hits filed as inhibitors
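Parasite growth measured via integrated firefly luciferase reporter in P. falciparum. Infected erythrocytes at 2% hematocrit, 0.05% parasitemia final were treated 96 hours at 37 C under 5% CO2, and luminescence was read.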
HCMV inh: human cytomegalovirus inhibition. HFF cells, HCMV-luciferase reporter, 72 h; stronger effect = lower value. activity change, negative = inhibition, % at 57.5 µM. hit rate 4.5% among 410,000; in the data active = activity change below about -60%; inconclusive = no clear call, values can overlap the other calls; inactive = above about -39%
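Human foreskin fibroblasts infected with luciferase-reporter HCMV at MOI 1 PFU/cell, compounds at two doses. Luciferase measured 72 h post infection; normalized to buffer-only basal and Salinomycin (10uM) controls.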
HCV inh: HCV inhibition; Potency, µM (top dose mostly 41.8 µM), hits mostly inhibitors; hit rate 3.4% among 340,000; AID 651820; Huh7.5.1 HCVcc-Cre infection, luciferase reporter, 44 h
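Antiviral activity was scored by luciferase reporter output from cells infected with HCVcc-Cre (~0.5 moi) in presence of compound, 44 h infection period, cells seeded 1,000/well 4 h prior.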
Of the large screens only hits and unclear results are named; the others gave an inactive call. Rows were chosen to be rich in hits. Some 15% of all compounds tested hit in one or more screens of this group. Unless noted, calls come from the whole dose curve; as a rule, active = well fitted curve in the direction sought with a large enough effect; inconclusive = small, poorly fitted or top-dose-only effect, or another doubt; inactive = no such curve, though single readings can be large; an effect the other way counts as inactive or inconclusive.

CC(/C=C1\SC(=S)N(NS(=O)(=O)c2ccc(C)cc2)C1=O)=C\c1ccccc1	none
Cc1ccc(S(=O)(=O)N2CCOCC2)cc1NC(=O)COc1ccc(C(=O)c2ccccc2)cc1	Pf growth 48h inconclusive, Pf growth 96h inconclusive, HCV inh 10µM
CCNC(=O)COc1ccc(/C=C2\COc3ccccc3C2=O)cc1OC	Sm TGR block 39.8µM, Pf growth 48h inconclusive, HCV inh inconclusive
Cc1cc(=O)oc2c3c(cc(OCC(=O)NC(C)C)c12)OC(C)(C)CC3	Pf growth 48h 9.28µM, Pf growth 96h inconclusive, HCV inh inconclusive
CCOC(=O)C1CCN(Cc2ccc3ccccc3c2)CC1	Pf growth 96h 13µM
COCCn1c(CN2CCN(C(=O)c3ccco3)CC2)nc2c1c(=O)n(C)c(=O)n2C	Pf growth 96h inconclusive
Cc1ccccc1/C=N/N1CCN(c2ccccc2)CC1	none
CC[C@]1(c2cccc(C)c2)C(=O)N(C(=O)OC)N1C(=O)OC	Sm TGR block 1.8µM
COc1ccc(-n2nc(C(=O)c3cccs3)cc(-c3nc4ccccc4[nH]3)c2=N)cc1	Pf growth 48h 3.29µM, Pf growth 96h inconclusive, HCV inh 11.2µM
COC(=O)[C@@]12C[C@@H](CC(=O)NCCc3ccccc3OC)C(=O)N(Cc3cccc4ccccc34)C1=CCC(C)(C)C2	none (no result: SARS PLP yeast, Sm TGR block, Pf growth 48h, Pf growth 96h, HCV inh)
CCC(C)(C)n1nnnc1C(c1cc2cc(C)cc(C)c2[nH]c1=O)N1CCCC1 (stereo unspecified)	Sm TGR block 22µM, Pf growth 48h 5.9µM, Pf growth 96h inconclusive, HCV inh inconclusive
Cc1cc(C)cc(NC(=O)NCc2c(-c3ccccc3)noc2C)c1	Pf growth 48h inconclusive, Pf growth 96h inconclusive, HCV inh inconclusive
O=C(Nc1ccn2ccnc2n1)c1ccccc1C(F)(F)F	none (no result: SARS PLP yeast, Sm TGR block, Pf growth 48h, Pf growth 96h, HCV inh)
COc1ccc(C2=NS(=O)(=O)N(C)C(C(=O)Nc3ccc(C(C)=O)cc3)=C2)cc1OC	HCMV inh inconclusive, HCV inh 11.2µM
COc1ccc(CCNC(=O)COc2ccc(N(C)S(=O)(=O)c3ccc(Cl)cc3)cc2)cc1	Pf growth 48h inconclusive, Pf growth 96h inconclusive, HCV inh 7.1µM
COc1ccc(C(=O)C2CCCN(C/C=C/c3ccccc3OC)C2)c(OC)c1 (stereo unspecified)	Pf growth 48h inconclusive, HCMV inh -60.6, HCV inh inconclusive
Cc1ccc(-c2csc(=S)n2CC(=O)OCC(=O)NCc2ccco2)cc1	Sm TGR block 40µM, HCV inh inconclusive (no result: Pf growth 96h)
O=C(COC(=O)c1cc(NS(=O)(=O)c2cccs2)ccc1O)Nc1ccccc1	none
CCn1cc(C2=NOC(C(=O)O)C2)c(C)n1 (stereo unspecified)	Pf growth 96h 5.86µM (no result: HCV inh)
COc1ccccc1N(CC(O)CN1CCC(C)CC1)S(=O)(=O)c1ccccc1 (stereo unspecified)	Pf growth 96h inconclusive
C#CC[N+](C)(C)C(C#Cc1ccccc1)CC=C (stereo unspecified)	Pf growth 48h 9.28µM, Pf growth 96h 5.86µM, HCMV inh -88.8
O=C(/C=C1\NC2(CCCC2)Cc2ccccc21)N1CCOCC1	Pf growth 48h inconclusive, Pf growth 96h inconclusive, HCV inh inconclusive
Cc1ccc(NC(=O)Cn2c(=O)cc(-c3ccccc3)c3c(C)nn(C)c32)c(Cl)c1	none (no result: SARS PLP yeast, Pf growth 48h, Pf growth 96h, HCV inh)
Fc1ccc2nc(Nc3nc4c(F)cccc4s3)sc2c1	Pf growth 96h inconclusive (no result: SARS PLP yeast)
COc1ccc(CNC(=O)COc2cc3c(c4oc(=O)cc(C)c24)CCC(C)(C)O3)cc1	Pf growth 48h inconclusive, Pf growth 96h 8.28µM, HCV inh 7.08µM
CNC(=S)N(CCc1c(C)[nH]c2ccc(C)cc12)Cc1ccc(OC)c(OC)c1	Pf growth 48h inconclusive, Pf growth 96h 10µM, HCV inh inconclusive
CCCCCOc1ccc(C(=O)CCC(=O)Nc2ccc(NC(C)=O)cc2)cc1	none
O=C(CC(c1cccs1)N1Cc2ccccc2C1=O)Nc1ccccc1F (stereo unspecified)	none (no result: SARS PLP yeast, Pf growth 48h, Pf growth 96h, HCV inh)
NC1=NC(=O)C(CC(=O)c2ccc(Cl)cc2)S1 (stereo unspecified)	Sm TGR block 20µM
Cc1ccc(S(=O)(=O)N/N=C\c2ccc(C)o2)cc1	Sm TGR block 35.5µM
O=c1cc2c(=O)oc3cc(O)c(O)oc3c2c(O)c1O	Sm TGR block inconclusive, Pf growth 48h 5.2µM, Pf growth 96h 8.3µM
C[C@@H]1CN([C@H](C)CO)S(=O)(=O)c2ccc(Br)cc2O[C@@H]1CN(C)C(=O)Nc1ccc(C(F)(F)F)cc1	none (no result: SARS PLP yeast, Sm TGR block, Pf growth 48h, Pf growth 96h, HCV inh)
COc1ccc(-c2cc(C(F)(F)F)nc(S(=O)(=O)CCCC(=O)Nc3cc(C)on3)n2)cc1OC	Sm TGR block inconclusive, Pf growth 48h inconclusive, Pf growth 96h inconclusive, HCV inh inconclusive
CCn1c(C(=O)Nc2ccc(C)cc2C)cc2sc(Cl)cc21	none (no result: SARS PLP yeast, Pf growth 48h, Pf growth 96h, HCV inh)
CCOc1ccc(-c2onc(C(F)(F)F)c2-c2cscn2)c(O)c1	Pf growth 48h 4.7µM, HCV inh 10µM (no result: Pf growth 96h)
CC(C)Cn1c(N)c(C(=O)COC(=O)c2cc(S(=O)(=O)N3CCOCC3)ccc2Br)c(=O)n(C)c1=O	HCV inh inconclusive (no result: Sm TGR block, Pf growth 48h, Pf growth 96h)
O=C(NCc1cccnc1)/C(=C/c1ccc(-c2ccc(Cl)cc2)o1)S(=O)(=O)c1ccccc1	Sm TGR block 20µM, Pf growth 48h 6.6µM, Pf growth 96h 3.3µM, HCV inh 7.9µM (no result: HCMV inh)
Fc1ccc2nc(Nc3nc4c(F)cc(F)cc4s3)sc2c1	Pf growth 96h 10µM, HCMV inh inconclusive
O=C1N[C@@H](Cc2ccccc2)C(=O)N2[C@@H]3N(S(=O)(=O)c4ccccc4)c4ccccc4[C@]3(Br)C[C@@H]12	none (no result: SARS PLP yeast, Sm TGR block, Pf growth 48h, Pf growth 96h)
CCOC(=O)N1CCN(C(=O)CCl)CC1	Sm TGR block 39.8µM, Pf growth 48h inconclusive, Pf growth 96h inconclusive, HCV inh inconclusive
CC(C)C[C@H]1C(=O)N2CCC[C@H]2[C@]2(O)O[C@](NC(=O)[C@@H]3C=C4c5cccc6[nH]cc(c56)C[C@H]4N(C)C3)(C(C)C)C(=O)N12	Sm TGR block 5.6µM, Pf growth 48h 2.9µM, Pf growth 96h 3.7µM, HCV inh inconclusive (no result: SARS PLP yeast, HCMV inh)
N#Cc1nc(NCC(F)F)nc(Nc2cc(F)cc(F)c2)n1	Pf growth 48h 10.4µM, Pf growth 96h inconclusive (no result: HCV inh)
Cn1nnc(NC(=S)NC(=O)c2cc3ccccc3o2)n1	Sm TGR block 25.1µM, Pf growth 96h inconclusive
CCC(C)(C)NC(=O)Cc1ccc(Cl)cc1	HCMV inh inconclusive (no result: Sm TGR block)
COc1cc(-c2nnc(CSc3nnc(N)s3)o2)cc(OC)c1OC	none
